Fluor 339 460 – intrinsic fluorescence of library compounds, ex339/em460 – biochemical, MLSMR library, data from DPM-DC assay, artefact control, profiling panel; fluorescence fold increase at 10 µM; compound autofluorescence, ex339/em460 nm, NADH buffer; stronger effect = higher value; 1 = no-compound wells, NADH background; 65,000 compounds, 5.5% hits;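 active = at 10 µM, mean starting fluorescence two-fold or more over control wells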;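 note: signal is the first read of a kinetic run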
NADH coupling – inhibitors of enzymes used to reach an NAD/NADH endpoint; coupled PK/LDH NADH assays, four targets; IC50, µM (top dose mostly 10 µM); 65,000 compounds, 0.02% hits; AID 774;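 active = single-dose screening hits from any of four coupled enzyme assays that gave an IC50 when retested across doses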;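 note: the DPM-DC format reads NADH fluorescence rather than 340 nm absorbance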
PMK inhibit – S. pneumoniae PMK inhibition | purified PMK, PK/LDH-coupled NADH absorbance 340 nm | inhibition, % at 10 µM | 65,000 compounds, 0.49% hits;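 active = top-ranked compounds by inhibition in the single 10 µM screen, taking a fixed number of the strongest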
Spn DPM-DC inh – blocks S. pneumoniae diphosphomevalonate decarboxylase; calls only at 10 µM; purified DPM-DC, PK/LDH coupled NADH fluorescence; AID 556; 65,000 compounds, 0.49% hits;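 active = the 320 compounds with the highest percent inhibition in the single-dose primary screen, excluding strongly autofluorescent ones, cut at about 32% in these data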;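 note: kinetic rate of NADH fluorescence loss reporting ADP formed by the decarboxylase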
Spn MK inh – S. pneumoniae mevalonate kinase inhibition. 65,000 compounds, 0.48% hits. inhibition, % at 10 µM. purified MK, PK/LDH-coupled NADH absorbance 340 nm;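 active = ranked among the strongest by inhibition in the single 10 µM screen, a fixed top-ranked set picked for dose follow-up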
Each line names hits and unclear results; the compound was inactive in the other large screens. Rows were chosen to be rich in hits. Some 6.6% of all compounds tested hit in one or more screens of this group.

CC1=CC(C)(C)Nc2ccccc21	Fluor 339 460 2.5
CN(C)c1ccc2c(O)cc(=O)n(C)c2c1	Fluor 339 460 2.27 (not shown: Spn DPM-DC inh)
CC(C)=CC(=O)Nc1ccc(Br)cc1	PMK inhibit active
Cc1ccc(-c2nnc(N3CCN(C(=O)CSc4ncn[nH]4)CC3)c3ccccc23)cc1	none
COc1ccc2nc(NC(=O)C3CCCN3S(=O)(=O)c3ccc(C)cc3)sc2c1 (stereo unspecified)	none
CCCCN(C)c1nc(-c2ccco2)c2c(c1C#N)CC(C)(C)OC2	none
COCC(C)n1c(C)cc(C(=O)COC(=O)c2ccc(N3CCCC3=O)cc2)c1C (stereo unspecified)	none
O=C(Cn1c(=O)oc2ccccc21)N1CCCCC1	none
Cc1ccnc(N2CCC(C(=O)Nc3ccc(Oc4ccccc4)cc3)CC2)n1	PMK inhibit 29.0
CCOc1cc(C#N)c(NC(=O)c2cccnc2)cc1OCC	PMK inhibit 25
CCC(=O)Nc1c(C#N)c2nc3ccccc3nc2n1-c1ccccc1C	Fluor 339 460 3.1 (not shown: Spn DPM-DC inh)
CCOC(=O)N1CCN(C(=O)c2cccn3c(=O)c4sccc4nc23)CC1	Fluor 339 460 2.5 (not shown: Spn DPM-DC inh)
Cc1ccc(C2/C(=C(/O)c3ccc(Br)cc3)C(=O)C(=O)N2Cc2ccco2)o1 (stereo unspecified)	none
C=CCn1c(SCC#N)nc2c(c1=O)C(C)(C)Cc1ccccc1-2	none
COC(=O)c1cc(OC)c(OC)cc1NC(=O)c1cccnc1	none
CC(C)Cn1c2nc3ccccc3nc2c2c(=O)n(CCN3CCOCC3)cnc21	Fluor 339 460 3.5 (not shown: Spn DPM-DC inh)
O=C(Nc1ccc2oc(-c3ccccc3Cl)nc2c1)c1cncc(Br)c1	none
Cc1nc2ccc(N)cc2c(=O)n1Cc1ccc(Cl)cc1	Fluor 339 460 3.69 (not shown: Spn DPM-DC inh)
COc1ccc(CCn2c(-c3ccco3)nc3nc4ccccc4nc32)cc1	none
CCSc1cnc(-c2ccccc2)n1CC	none
Cc1ccc(-c2cn3nc(C)c(C)nc3n2)cc1	Fluor 339 460 2.9 (not shown: Spn DPM-DC inh)
Cc1c(OCC(=O)OC(C)C)ccc2c3c(c(=O)oc12)CCC3	none
Cc1cccc(CN2CCN(c3ccccn3)CC2)c1	Spn MK inh 48.0
CCOC(=O)c1c(Nc2nc(C)c(C(=O)NC)s2)sc(C)c1C	Spn DPM-DC inh active
COc1ccc(-c2cc(C(=O)N3CCOCC3)c3cc(C)ccc3n2)cc1	Fluor 339 460 3.7 (not shown: Spn DPM-DC inh)
COc1ccc2nc(N3CCC(C)CC3)c(C#N)cc2c1	none
COc1ccc(-c2cc3nc(C)cc(C)n3n2)c(OC)c1	Fluor 339 460 3.2
Cc1cccc(-n2c(SCC(=O)NCc3ccco3)nnc2-c2ccco2)c1	none
CC(C)c1nc(N2CCN(C(=O)c3ccccc3)CC2)c(C#N)c2c1COC(C)(C)C2	Fluor 339 460 2.13 (not shown: Spn DPM-DC inh)
O=C1CCCC2=C1C1(CCCCC1)N=C(Nc1nc3ccccc3s1)N2	Fluor 339 460 2.3
CCc1cc(=O)oc2cc(OCC(=O)N(CC)CC)c(Cl)cc12	none
COc1ccc(Cn2c(SCC(=O)NCc3ccco3)nc3ccsc3c2=O)cc1	none
O=C(Nc1ccc2c(c1)CCC2)C1COc2ccccc2O1 (stereo unspecified)	Fluor 339 460 2.1
CCOC(=O)c1cnc(SCc2nc(N)nc(Nc3ccc(C)cc3)n2)nc1N	none
O=C(Cn1ncc2c(=O)oc3ccccc3c21)NC1CC1	none
CCOc1ccc(OCC)c(NC(=O)CN2CCC(NC(=O)c3cccc(F)c3)CC2)c1	none
COc1ccc(CN2C(=O)c3cccnc3C2Nc2cc(Cl)c(OC)cc2OC)cc1 (stereo unspecified)	Spn MK inh 57
Cc1cc(C)nc(Sc2c(C)nn(-c3ccccc3)c2C)n1	none
Cc1ccc(-c2nc(C3CCN(S(C)(=O)=O)CC3)no2)cc1	none
N#CCSc1nnc(Cc2cccc3ccccc23)n1C1CCCCC1	none
CCN1C(=O)CSc2ccc(C(=O)NCCCN3CCOCC3)cc21	none
Cc1cc(C)nc(SCC(=O)NCc2ccco2)n1	none
CCCCc1nc(N2CCOCC2)c(C#N)c2c1COC(C)(C)C2	Fluor 339 460 2.29 (not shown: Spn DPM-DC inh)
Cc1cc(C)cc(N2C(=O)C3C4C=CC(C4)C3C2=O)c1 (stereo unspecified)	none
CCOc1cccc(OCCCNCCCOC)c1	Spn MK inh 40.0
CCOC(=O)c1oc2cccc(OCC(O)CNC(C)C)c2c1C (stereo unspecified)	Fluor 339 460 3.6 (not shown: Spn DPM-DC inh)
COc1cccc(NC(=O)Cn2c(SCC(=O)N3CCOCC3)nc3ccccc32)c1	none
COc1ccc(CC(C(=O)Nc2cccc(F)c2)c2nn[nH]n2)c(OC)c1 (stereo unspecified)	none
Cc1ccc2nc3c(cc(C(=O)NCC4CCCO4)c(=N)n3CCCOC(C)C)c(=O)n2c1 (stereo unspecified)	Fluor 339 460 3.72 (not shown: Spn DPM-DC inh)
O=C(NCCO)c1nc(NCCO)c2ccccc2n1	none
CNC(=O)c1cc2c(=O)n3cc(C)ccc3nc2n(Cc2ccco2)c1=N	Fluor 339 460 2
CCOC(=O)C1CCN(c2cc(C)nc3cc(-c4cccc(F)c4)nn23)CC1	Fluor 339 460 2.6 (not shown: Spn DPM-DC inh)
OCCNc1nc(N2CCN(Cc3ccccc3)CC2)nc2ccccc12	Fluor 339 460 2
Cc1ccc(C2C3=C(CCCC3=O)Nc3nc(SCC(=O)NCc4ccco4)[nH]c(=O)c32)cc1 (stereo unspecified)	Fluor 339 460 3.6
COc1cc(NC(=O)c2cc3ccccc3o2)c(OC)cc1Br	none
CC(C)Cn1c(N)c(C(=O)CSc2ccc3c(c2)OCCO3)c(=O)n(C)c1=O	none
Cc1cc(C)nc(N2CCC(C(=O)Nc3ccc(Oc4ccccc4)cc3)CC2)n1	none
Cc1cc(N2CCC(C)CC2)n2ncc(-c3ccccc3)c2n1	Fluor 339 460 3
CCCc1nc(NCc2ccco2)c(C#N)c2c1COC(C)(C)C2	none
COc1ccc(OCC(=O)N2CCN(C(=O)COc3ccc(Br)cc3)CC2)cc1	none
O=C(c1ccccc1CCc1ccccc1)N1CCN(c2ccccn2)CC1	none
O=C(NC1(C(F)(F)F)C(=O)Nc2c1c(=O)[nH]c(=O)n2Cc1ccco1)C1CC1 (stereo unspecified)	none
Cc1nc2c(c(=O)n1Cc1ccccc1Cl)c1nc3ccccc3nc1n2Cc1ccco1	Fluor 339 460 2.3
COc1ccc(-c2cc(-c3ccccc3)n3ncnc3n2)cc1	Fluor 339 460 2.4 (not shown: Spn DPM-DC inh)
O=C(c1cc2c(=O)n3ccccc3nc2s1)N1CCOCC1	Fluor 339 460 4.9 (not shown: Spn DPM-DC inh)
Clc1cccc(-c2nnc3sc(-c4ccc5c(c4)OCO5)nn23)c1	none
CCCC(=O)Nc1ccc(-c2nc3cc(C)c(C)cc3o2)cc1	Fluor 339 460 3.79 (not shown: Spn DPM-DC inh)
CC(=O)C(Sc1ccc2nnc(-c3ccc(F)cc3)n2n1)C(C)=O	none
CCN1CCN(Cc2c(O)c(Cl)cc3c(C)cc(=O)oc23)CC1	Fluor 339 460 2.2 (not shown: Spn DPM-DC inh)

Screens from PubChem.
